This note sets out measurements from PubChem BioAssay (Tox21).

Test [1] can be described thus: qHTS assay to identify small molecule antagonists of the thyroid receptor (TR) signaling pathway - cell viability counter screen (AID 743064). Note: nearly all actives have a fitted effect of over 50% in size. The gist of the method: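 Rat GH3 pituitary tumor cells stably expressing two TR response elements driving luciferase were plated, rested 4 h, then dosed with library compounds and T3 (1 nM final). After 23.5 h at 37 °C, CellTiter-Fluor was added for 30 min and fluorescence recorded.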
(In general: Quantitative high-throughput screening tests each substance at several concentrations.)

Test [2] can be described thus: qHTS assay to identify small molecule antagonists of the thyroid receptor (TR) signaling pathway (AID 743065). Note: nearly all actives have a fitted effect of over 55% in size. Note: potency is the fitted concentration of half-maximal effect. An outline of the steps:
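GH3.TRE-Luc rat pituitary cells carrying two TR response elements driving luciferase were plated for 4 h, given compound plus 1 nM T3 (final), and incubated 23.5 h at 37 C. ONE-Glo luminescence measured reporter inhibition; CellTiter-Fluor fluorescence tracked cytotoxicity.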

The subject of test [3] is thyroid hormone receptor (rat, GH3 cells). The test can be described thus: qHTS assay to identify small molecule agonists of the thyroid receptor (TR) signaling pathway (AID 743066; calls by dose curve).
The nature of test [4]: qHTS assay to identify small molecule antagonists of the estrogen receptor alpha (ER-alpha) signaling pathway - cell viability counter screen (AID 743074; calls by dose curve;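 note: HEK293 cells carrying ER-alpha-UAS-bla reporter stimulated with 17beta-estradiol; nearly all actives have a fitted effect of over 45% in size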).
Test [5] can be described thus: qHTS assay to identify small molecule antagonists of the estrogen receptor alpha (ER-alpha) signaling pathway using the BG1 cell line - cell viability counter screen (AID 743081).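 Note: compound given together with 17beta-estradiol as the ER stimulus; series mostly up to about 70 µM; nearly all actives have a fitted effect of over 45% in size.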
A short description of test [6]: qHTS assay to identify aromatase inhibitors - cell viability counter screen (AID 743084).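 Note: cells stimulated with testosterone during compound exposure; nearly all actives have a fitted effect of over 55% in size.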
Test [7] has as its target Aryl hydrocarbon receptor (Homo sapiens) (UniProt P35869). The test can be described thus: qHTS assay to identify small molecule that activate the aryl hydrocarbon receptor (AhR) signaling pathway (AID 743085).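 For activation: HG2L7.5c1 human HepG2 liver cells with stably integrated DRE-driven firefly reporter; series mostly up to about 70 µM.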 Note: nearly all actives have a fitted effect of over 15% in size. Note: potency is the fitted concentration of half-maximal effect. An outline of the steps: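 Compounds were tested in HepG2 hepatocellular carcinoma cells harbouring a stably integrated luciferase gene under control of 20 DREs. Increased reporter signal after 24 h treatment at 37C was taken as AhR activation.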

A short description of test [8]: qHTS assay to identify small molecule that activate the aryl hydrocarbon receptor (AhR) signaling pathway - cell viability counter screen (AID 743086).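 Note: HepG2 liver cells carrying the AhR DRE luciferase reporter; series mostly up to about 70 µM; nearly all actives have a fitted effect of over 45% in size.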 An outline of the steps: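 HepG2-AhR-luc (HG2L7.5c1) cells, 4000/well, were preincubated 5 h at 37C, exposed to compound in qHTS format for 24 hr at 37C, then given CellTiter-Fluor for 30 min; viability was read as fluorescence in the reporter wells.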

Test [9] is described as follows: qHTS assay to identify small molecule antagonists of the peroxisome proliferator-activated receptor gamma (PPARg) signaling pathway - cell viability counter screen (AID 743194). Note: nearly all actives have a fitted effect of over 55% in size. The gist of the method:
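PPARg-UAS-bla HEK293H cells were plated, rested 5 h at 37 C, then treated with compounds plus rosiglitazone (50 nM final) for 17 h at 37 C; viability was then read by CellTiter-Glo luminescence after 30 min at room temperature.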

Test [10] can be described thus: qHTS assay for small molecule agonists of the antioxidant response element (ARE) signaling pathway (AID 743202; active = well fitted activation curve with a large enough effect in the signal ratio in the repeat runs, not every such curve was filed as active; the % refers to the signal ratio; note: potency is the fitted concentration of half-maximal effect). The gist of the method: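 Following a 16 h, 37 C exposure of reporter HepG2 cells (ARE-driven beta-lactamase, 2,000 cells/well) to compounds, FRET substrate was applied for 2 h at room temperature and fluorescence intensity recorded.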
Test [11] is described as follows: qHTS assay for small molecule agonists of the antioxidant response element (ARE) signaling pathway - cell viability counter screen (AID 743203; calls by dose curve; note: nearly all actives have a fitted effect of over 55% in size; note: potency is the fitted concentration of half-maximal effect). The gist of the method: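 ATP content via CellTiter-Glo luminescence served as the viability measure. Cells: ARE-bla HepG2, 2,000 per well. Exposure: 16 hrs, 37C/5% CO2.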
Test [12] is described as follows: qHTS assay for small molecule activators of the heat shock response signaling pathway - cell viability counter screen (AID 743209). Note: nearly all actives have a fitted effect of over 50% in size. Note: potency is the fitted concentration of half-maximal effect. The gist of the method: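 Compounds dissolved in DMSO were added to overnight-plated HSE-bla HeLa cells and left 5 h at 37 C. Cell viability was quantified by luminescence using CellTiter-Glo.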
The nature of test [13]: qHTS assay for small molecule activators of the heat shock response signaling pathway (AID 743210; active = well fitted activation curve with a large enough effect in the signal ratio in the repeat runs, with a control signal flat, not every such curve was filed as active; the % refers to the signal ratio; note: series mostly up to about 63 µM). The gist of the method:
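Heat shock element–beta-lactamase HeLa reporter cells; qHTS with compounds for 5 h at 37 C; detection by FRET substrate fluorescence after 2.5 h at RT.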

The target of test [14] is Estrogen receptor (Homo sapiens) (UniProt P03372). Kind of test: qHTS assay to identify small molecule antagonists of the estrogen receptor alpha (ER-alpha) signaling pathway (AID 743069; active = well fitted curve in the direction sought with a large enough effect in the signal ratio in the repeat runs, not every such curve was filed as active; the % refers to the signal ratio). The gist of the method:
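A 17beta-estradiol challenge was applied right after compound transfer to ER-alpha-UAS-bla HEK293 cells previously kept in charcoal-stripped serum. Plates stood 18 hr at 37C and 5% CO2; fluorescence was read following 2 hr FRET substrate loading at room temperature.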

Test [15] shares this target. Kind of test: qHTS assay to identify small molecule agonists of the estrogen receptor alpha (ER-alpha) signaling pathway (AID 743075; calls by dose curve;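 note: HEK293 GripTite cells with ER-alpha and UAS-driven beta-lactamase reporter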).
Test [16] shares this target. Kind of test: qHTS assay to identify small molecule agonists of the estrogen receptor alpha (ER-alpha) signaling pathway using the BG1 cell line (AID 743079). Note: nearly all actives have a fitted effect of over 20% in size.
Test [17] in a line: qHTS assay to identify small molecule antagonists of the estrogen receptor alpha (ER-alpha) signaling pathway using the BG1 cell line (AID 743080; calls by dose curve;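 note: BG1 cells stimulated with 17beta-estradiol alongside compound; series mostly up to about 70 µM; nearly all actives have a fitted effect of over 25% in size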). The gist of the method:
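Endogenous full-length ER-alpha in BG1-Luc-4E2 cells drives a stably integrated 4×ERE luciferase gene; compounds were tested against 17beta-estradiol over 21.5 h, with luminescence and multiplexed viability fluorescence recorded.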

A further test has as its target Aromatase (Homo sapiens) (UniProt P11511). The test can be described thus: qHTS assay to identify aromatase inhibitors (AID 743083).
In test [18] the target is Peroxisome proliferator-activated receptor gamma (Homo sapiens) (UniProt P37231). Kind of test: qHTS assay to identify small molecule agonists of the peroxisome proliferator-activated receptor gamma (PPARg) signaling pathway (AID 743094; active = well fitted activation curve with a large enough effect in the signal ratio in the repeat runs, not every such curve was filed as active; the % refers to the signal ratio). An outline of the steps: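 Agonism was assessed in a beta-lactamase reporter system, HEK293H cells with a stably integrated UAS-bla construct under PPARg control; the 17 h treatment at 37C preceded a 1 h room-temperature FRET substrate read.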
Chain of Peroxisome proliferator-activated receptor gamma (Homo sapiens) (P37231 whole entry, looked up): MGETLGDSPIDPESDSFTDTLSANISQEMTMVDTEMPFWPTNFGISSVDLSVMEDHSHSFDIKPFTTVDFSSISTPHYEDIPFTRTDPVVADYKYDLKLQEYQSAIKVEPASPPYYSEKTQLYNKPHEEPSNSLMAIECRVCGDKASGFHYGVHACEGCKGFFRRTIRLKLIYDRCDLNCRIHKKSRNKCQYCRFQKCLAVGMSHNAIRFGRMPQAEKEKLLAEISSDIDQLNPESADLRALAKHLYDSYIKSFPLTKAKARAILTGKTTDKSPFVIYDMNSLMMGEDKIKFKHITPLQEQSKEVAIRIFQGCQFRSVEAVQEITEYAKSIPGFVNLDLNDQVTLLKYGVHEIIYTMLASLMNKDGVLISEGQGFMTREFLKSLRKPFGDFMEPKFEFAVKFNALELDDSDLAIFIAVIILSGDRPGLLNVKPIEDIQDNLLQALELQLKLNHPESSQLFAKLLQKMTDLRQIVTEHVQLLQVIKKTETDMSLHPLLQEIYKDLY

Test [19] shares this target. Kind of test: qHTS assay to identify small molecule antagonists of the peroxisome proliferator-activated receptor gamma (PPARg) signaling pathway (AID 743191; calls by dose curve; note: nearly all actives have a fitted effect of over 30% in size; note: potency is the fitted concentration of half-maximal effect). An outline of the steps:
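GeneBLAzer PPARg UAS-bla HEK293H cells carrying a UAS-driven beta-lactamase reporter were plated at 3000 cells/well, preincubated 5 h at 37C, then given compound for 17 h at 37C; LiveBLAzer B/G FRET substrate was read after 1 h at room temperature.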

Where “and” joins values, the source holds several entries; their conditions need not be identical. Equal values may be shown once. Records with an inconclusive call do not appear. Some structures have more than one record in an assay (separate samples or runs), and their calls can disagree. Calls of active or inactive are those of the source. Unless noted, calls come from the whole dose curve; as a rule, active = well fitted curve in the direction sought with a large enough effect in the repeat runs; inconclusive = weak or mixed curves; inactive = no such curve, though single readings can be large; an effect the other way counts as inactive or inconclusive.

Chain of Aryl hydrocarbon receptor (Homo sapiens) (P35869 whole entry, looked up): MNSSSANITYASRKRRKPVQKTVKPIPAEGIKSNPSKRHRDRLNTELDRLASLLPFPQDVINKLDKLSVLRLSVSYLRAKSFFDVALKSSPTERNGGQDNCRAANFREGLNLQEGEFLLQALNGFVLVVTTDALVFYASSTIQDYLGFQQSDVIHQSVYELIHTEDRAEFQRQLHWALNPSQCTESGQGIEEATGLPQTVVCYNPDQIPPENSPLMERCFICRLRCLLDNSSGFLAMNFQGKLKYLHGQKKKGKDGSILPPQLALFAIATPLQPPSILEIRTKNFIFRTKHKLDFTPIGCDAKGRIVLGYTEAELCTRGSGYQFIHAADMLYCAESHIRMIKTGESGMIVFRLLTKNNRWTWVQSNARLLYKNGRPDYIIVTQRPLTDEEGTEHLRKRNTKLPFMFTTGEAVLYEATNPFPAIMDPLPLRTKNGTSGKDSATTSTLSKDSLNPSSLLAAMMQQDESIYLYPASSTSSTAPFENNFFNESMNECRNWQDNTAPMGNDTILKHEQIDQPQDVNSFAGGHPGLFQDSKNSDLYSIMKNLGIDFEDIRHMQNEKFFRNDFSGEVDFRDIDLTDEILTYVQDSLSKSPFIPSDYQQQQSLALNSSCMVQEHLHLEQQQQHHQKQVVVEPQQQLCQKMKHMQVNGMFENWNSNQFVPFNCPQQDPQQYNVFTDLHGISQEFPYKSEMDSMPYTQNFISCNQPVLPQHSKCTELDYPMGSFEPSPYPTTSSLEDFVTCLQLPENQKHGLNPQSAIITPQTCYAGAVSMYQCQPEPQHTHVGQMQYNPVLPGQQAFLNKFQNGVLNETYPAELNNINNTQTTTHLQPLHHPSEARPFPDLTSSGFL
Chain of Estrogen receptor (Homo sapiens) (P03372 whole entry, looked up): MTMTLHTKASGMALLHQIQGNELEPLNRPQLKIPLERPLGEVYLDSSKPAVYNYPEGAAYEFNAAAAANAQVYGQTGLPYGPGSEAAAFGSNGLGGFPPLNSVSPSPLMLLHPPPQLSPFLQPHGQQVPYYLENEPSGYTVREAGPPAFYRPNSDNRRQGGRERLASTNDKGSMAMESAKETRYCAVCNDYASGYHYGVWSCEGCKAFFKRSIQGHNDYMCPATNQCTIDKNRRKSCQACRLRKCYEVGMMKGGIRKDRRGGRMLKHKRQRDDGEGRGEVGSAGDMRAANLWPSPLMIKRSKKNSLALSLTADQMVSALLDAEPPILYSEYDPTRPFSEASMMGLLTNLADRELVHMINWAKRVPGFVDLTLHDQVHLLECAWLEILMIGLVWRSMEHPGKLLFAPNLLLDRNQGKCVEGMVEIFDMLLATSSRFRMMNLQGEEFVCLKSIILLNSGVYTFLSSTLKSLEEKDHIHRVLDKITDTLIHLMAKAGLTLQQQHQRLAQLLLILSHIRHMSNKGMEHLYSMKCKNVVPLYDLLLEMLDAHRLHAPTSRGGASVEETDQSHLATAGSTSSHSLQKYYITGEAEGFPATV
Chain of Aromatase (Homo sapiens) (P11511 whole entry, looked up): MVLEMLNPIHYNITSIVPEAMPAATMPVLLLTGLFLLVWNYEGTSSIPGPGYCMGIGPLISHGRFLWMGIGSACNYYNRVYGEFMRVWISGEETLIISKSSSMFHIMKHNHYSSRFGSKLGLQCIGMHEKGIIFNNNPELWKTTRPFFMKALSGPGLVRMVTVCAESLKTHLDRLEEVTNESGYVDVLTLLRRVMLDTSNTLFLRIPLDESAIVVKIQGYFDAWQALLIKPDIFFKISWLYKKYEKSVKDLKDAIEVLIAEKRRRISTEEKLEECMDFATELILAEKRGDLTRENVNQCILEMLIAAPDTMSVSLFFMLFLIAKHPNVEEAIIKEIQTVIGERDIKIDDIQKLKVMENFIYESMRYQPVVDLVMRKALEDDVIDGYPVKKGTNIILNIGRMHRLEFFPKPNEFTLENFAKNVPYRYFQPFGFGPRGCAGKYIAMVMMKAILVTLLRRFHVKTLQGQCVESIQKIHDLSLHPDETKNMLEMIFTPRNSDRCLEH

Consider `CC(C)n1c(/C=C/[C@@H](O)C[C@@H](O)CC(=O)O)c(-c2ccc(F)cc2)c2ccccc21`, for which the Potency entry in test [1], in [4], in test [5], in test [6], in test [8] and in test [9] was “inactive” each time. The Potency result in test [10], in test [11] and in test [12] was “inactive” in each case. The Potency in test [2] was 13.3 µM (active) and 21.7 µM (active); in [7] it was 15 µM (active). In addition, the result in test [3] and in test [13] was inactive.
As to `Cc1cc(Cc2ccc(N)c(C)c2)ccc1N`, the Potency result in test [1], in test [2], in test [4], in [5], in test [8] and in [9] was “inactive” each time. In addition, the Potency entry in test [10], in test [11] and in [12] was “inactive” throughout. Further, the outcome in test [3] and in test [13] was inactive.
For the compound `OCC1CCCO1` (stereo unspecified), the Potency result in [1], in [14], in [4], in test [15], in test [16] and in test [17] was “inactive” each time. The Potency result (in test [5]; in the test with Aromatase (Homo sapiens); in test [6]; in [7]; in test [8]; in [19]) was “inactive” each time. In addition, the Potency entry in test [9], in test [10], in test [11] and in test [12] was “inactive” each time. Besides, the outcome in test [18] was inactive.
For the compound `CCC(=O)O`, the Potency entry in test [1], in test [14], in test [4], in [15], in [16] and in [17] was “inactive” throughout. Besides, the Potency result (in [5]; with Aromatase (Homo sapiens); in test [6]; in test [7]; in test [8]; in test [19]) was “inactive” throughout. For the same compound, the Potency result in [9], in test [10], in test [11] and in test [12] was “inactive” in each case. Further, the call in test [18] was inactive.
As for `S=c1nc[nH]c2nc[nH]c12`, the Potency entry (in test [1]; in test [2]; in test [15]; in [16]; in test [5]; with Aromatase (Homo sapiens)) was “inactive” in each case. Besides, the Potency result in test [6] and in [12] was “inactive” in each case. The outcome in test [3] and in test [13] was inactive. The Potency result was “inactive and 23.7 µM (active)” in test [7]; 4.74 µM (active) and 7.5 µM (active) in test [10]; 842 nM (active) in [11].
Regarding `CCCCC/C=C\C/C=C\CCCCCCCC(=O)OC`, the Potency result in test [1], in test [14], in test [4], in [15], in test [16] and in [17] was “inactive” in each case. In addition, the Potency result (in [5]; with Aromatase (Homo sapiens); in test [6]; in test [7]; in [10]; in test [11]) was “inactive” each time. For the same compound, the outcome in [3] and in [18] was inactive. In addition, the Potency result in [12] was “inactive and 38.9 µM (active)”.
`CCCCCCCCCC(=O)O`: the Potency result (in test [1]; in [2]; in test [4]; in [5]; with Aromatase (Homo sapiens); in [6]) was “inactive” throughout. The Potency result in test [9], in test [10], in test [11] and in [12] was “inactive” in each case. For the same compound, the call in [3] and in [13] was inactive. For the same compound, the Potency in test [19] was 30.9 µM (active).
Consider `C/C=C(C)/C=C/C=C(C)C`, for which the Potency entry (in [1]; in test [4]; in test [5]; with Aromatase (Homo sapiens); in [6]; in test [7]) was “inactive” each time. Also, the Potency entry in test [9], in [11] and in test [12] was “inactive” each time. The compound was called inactive in test [3] and in test [18]. For the same compound, the Potency in test [10] is 60.4 µM (active).
